From PubChem BioAssay (NCATS)
Results filed as inconclusive are left out. Values without a mark were called inactive. Activity calls are given as the source filed them. The call rests on the fitted dose curve; in most records, active means well fitted inhibition curve with a large enough effect; inconclusive means small, poorly fitted or top-dose-only effect; inactive means no such curve, though single readings can be large or run the other way.

test: Counterscreen for APE1 Inhibitors: Fluorescent Dye Displacement Validation Assay (AID 1707); details: fluorescent dye displacement from DNA; series mostly up to 57.1 µM; activity change, negative = inhibition: at the top concentration
From the text: In order to distinguish true inhibitors of DNA-processing enzymes from promiscuous DNA-binding compounds among screening assay hits, we developed a homogeneous and miniaturized assay based on fluorescent dye displacement test as originally described by Tse and Boger (Accounts of Chemical Research (2004) 37: 61-69). The assay is based on the strong enhancement of fluorescence when Thiazole Orange (ThO) binds to double-stranded DNA: conversely, in the presence of a DNA-binding compound, Thiazole Orange is displaced from the DNA and its fluorescence is reduced.
Buffer. 50 mM Tris-HCl (pH7.5) containing 50mM NaCl, 2 mM MgCl2, and 0.01% Tween-20.
Buffer containing 250 nM ThO in columns 3 and 4 as negative control (no dsDNA).
Reaction mixture: 250 nM ThO and 50 nM dsDNA at final concentration dispensed throughout the plate: in columns 1, 2, 5-48. Column 1 is neutral (100% activity).
5''TAMRA- TC ACC FTC GTA CGA CTC
3'' AG TGG GAG CAT GCT GAG
where F denotes tetrahydrofuran.
Control: Pintool transfer of control compound WB64 (W4761, Sigma-Aldrich) to column 2 of all assay plates as a two-fold 16-point dilution in duplicate (concentration range 5.75 uM - 0.175 nM).
Four uL of reaction mixtures were dispensed to 1536-well Greiner black solid bottom plates. Compounds (23 nL) were transferred […] in order to measure the endpoint fluorescence using 480 nm excitation and 540 nm emission fluorescence protocol.
Potency means the concentration at half of the fitted maximal effect.

Row | Structure (SMILES) | activity change, negative = inhibition | Potency
1 | NC(=O)c1ccc(OCC(O)CN2CC=C(c3ccc(F)cc3)CC2)cc1 (stereo not given) | 5.55% | –
2 | COc1ccc(OC)c(C(O)C(C)N)c1 (stereo not given) | -1.15% | –
3 | OCc1cnc[nH]1 | -0.348% | –
4 | NCC(O)c1cc(O)c(O)cc1F (stereo not given) | 2.89% | –
5 | CN1CCC(c2c[nH]c3ccc(O)cc23)CC1 | 1.53% | –
6 | CC(C)NP(=O)(NC(C)C)OP(=O)(NC(C)C)NC(C)C | -1.11% | –
7 | C[C@@H]1O[C@H](C[N+](C)(C)C)CS1 | 6.4% | –
8 | O=C1CC[C@@]2(O)C3Cc4ccc(O)c5c4C2(CCN3CC2CC2)[C@H]1O5 (stereo not given in full) | 5.19% | –
9 | NC(N)=Nc1ccc2[nH]c3c(c2c1)C[C@@]1(O)[C@H]2Cc4ccc(O)c5c4[C@@]1(CCN2CC1CC1)[C@H]3O5 | -0.684% | –
10 | COc1ccc2c(c1)[C@@]13CCCC[C@H]1[C@@H](C2)NCC3 | 0.609% | –
11 | c1ccc2c(N3CCNCC3)cccc2c1 | -0.955% | –
12 | Oc1ccc2c3c1O[C@H]1c4oc5ccccc5c4C[C@@]4(O)C(C2)N(CC2CC2)CCC314 (stereo not given in full) | -3.95% | –
13 | c1ccc2cc(CC3=NCCN3)ccc2c1 | 0.59% | –
14 | Cc1sc2ccccc2c1CC1=NCCN1 | -3.26% | –
15 | CNc1ccc2oc(C[C@H]3O[C@@]4(CC[C@H]3C)O[C@H]([C@H](C)C(=O)c3ccc[nH]3)[C@H](C)C[C@H]4C)nc2c1C(=O)O | 1.32% | –
16 | Nc1ccc(CCN2CCN(c3cccc(C(F)(F)F)c3)CC2)cc1 | -1.36% | –
17 | C[N+]1(C)CCC(OC(=O)C(c2ccccc2)c2ccccc2)CC1 | 1.81% | –
18 | CCn1cnc2c(Nc3cccc(Cl)c3)nc(N[C@@H]3CCCC[C@@H]3N)nc21 | -2.94% | –
19 | CC(N)Cc1c[nH]c2ccc(OCc3cccs3)cc12 (stereo not given) | 3.4% | –
20 | O=S1(=O)N(CCN2CC=C(c3c[nH]c4cc(F)ccc34)CC2)c2cccc3c2N1CCC3 | 3.64% | –

Row | Structure (SMILES) | activity change, negative = inhibition | Potency
21 | CCCN(CCC)C1Cc2cc(OC)c(OC)cc2C1 | -1.43% | –
22 | CCCN(CCC)C1CCc2cccc(O)c2C1 (stereo not given) | 0.268% | –
23 | CC(=O)NBr | -5.74% | –
24 | NC(=O)COc1c(F)cc(SCCNS(=O)(=O)c2ccccc2)cc1F | 1.02% | –
25 | CC(C)(C)c1cc(C=C(C#N)C#N)cc(C(C)(C)C)c1O | 2.92% | –
26 | C[C@]12Cc3cn4c(nc3C=C1CCC1C2CC[C@@]2(C)[C@H]1CC[C@@]2(O)C#N)nc1ccccc14 (stereo not given in full) | 4.9% | –
27 | CC(=O)c1c(O)c(C)c(O)c(Cc2c(O)c3c(c(C(=O)/C=C/c4ccccc4)c2O)OC(C)(C)C=C3)c1O | – | 2240 nM (active)
28 | COc1ccc2c(c1OC)C(=O)OC2C1c2cc3c(cc2CCN1C)OCO3 (stereo not given) | 3.02% | –
29 | C[C@H](N)CN1CCc2ccc(Br)cc21 | 6.74% | –
30 | C[N+]1(C)CCOC(O)(c2ccc(-c3ccc(C4(O)C[N+](C)(C)CCO4)cc3)cc2)C1 (stereo not given) | 1.69% | –
31 | N[C@@H](CCl)C(=O)O | 0.378% | –
32 | COc1ccc(CNC(=O)/C=C/c2ccc3[nH]cc(CCN(C)C)c3c2)cc1 | -1.53% | –
33 | CCCn1c(=O)c2[nH]c(C3CCCC3)nc2n(CCCOC(=O)c2ccc(S(=O)(=O)F)cc2)c1=O | 32.5% | –
34 | C=CCN1CCC23c4c5ccc(O)c4O[C@H]2C(=O)CC[C@@]3(O)C1C5 (stereo not given in full) | 2.72% | –
35 | CCCCCCC(C)(C)c1ccc([C@@H]2C[C@H](O)CC[C@H]2CCCO)c(O)c1 | -5.81% | –
36 | C[N+](C)(C)CC#CCN1CCCC1=O | 3.72% | –
37 | C[N+](C)(C)CCOC(=O)CBr | 2.35% | –
38 | NNC(=O)c1ccc(O)cc1 | 0.201% | –
39 | O=C(O)c1cc[c]([Hg][Cl])cc1 | 3.99% | –
40 | C[N+](C)(C)CC#CCOC(=O)Nc1cccc(Cl)c1 | 3.3% | –
